M1 ag = activates human CHRM1 receptor; P11229; CHO-K1 hM1, Fluo-8 calcium fluorescence, agonist mode; 0% DMSO, 100% acetylcholine EC100; activation, % at 3 µM; 0.33% of 360,000 active; AID 588814;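 active = activation above the run's mean compound activation plus 3 SD, cut at about 16% in these data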;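 also: peak over basal fluorescence ratio within a 140 s kinetic read after compound addition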
Target sequence (P11229 whole entry, looked up): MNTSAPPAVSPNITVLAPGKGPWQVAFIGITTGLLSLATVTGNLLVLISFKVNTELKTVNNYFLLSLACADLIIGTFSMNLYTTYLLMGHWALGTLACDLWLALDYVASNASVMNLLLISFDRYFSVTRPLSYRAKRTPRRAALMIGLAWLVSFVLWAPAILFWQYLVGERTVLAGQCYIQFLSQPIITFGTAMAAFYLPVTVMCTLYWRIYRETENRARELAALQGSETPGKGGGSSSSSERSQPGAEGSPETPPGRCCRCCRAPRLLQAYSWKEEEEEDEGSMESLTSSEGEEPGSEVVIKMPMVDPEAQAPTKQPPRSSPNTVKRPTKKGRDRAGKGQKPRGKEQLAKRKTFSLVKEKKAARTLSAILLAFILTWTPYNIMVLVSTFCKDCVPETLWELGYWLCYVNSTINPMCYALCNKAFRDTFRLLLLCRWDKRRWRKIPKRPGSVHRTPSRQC
CHRM1 antagonist = blocks human M1 muscarinic receptor; P11229; 1.3% of 360,000 active; AID 588852; inhibition, % at 3 µM; CHO-K1 hM1, Fluo-8 calcium fluorescence, ACh EC80 antagonist;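 active = percent inhibition above its own plate's cutoff, namely the mean of that plate's compound wells plus 3 SD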;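 also: peak over basal fluorescence ratio during 140 s after agonist addition; 0% = ACh EC80 plus DMSO and 100% = DMSO alone without agonist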
CHO-K1 Ca antag = counter-screen for M1 antagonists: effect in parental CHO-K1 cells; ATP-induced calcium, Fluo-8 fluorescence; inhibition, % at 3 µM; 0.6% of 360,000 active;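 active = inhibition above a per-plate cutoff, the plate's mean sample inhibition plus 3 SD, cut at about 24% in these data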;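 also: 0% = DMSO plus EC80 ATP and 100% = DMSO alone without ATP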
CHO-K1 Ca PAM = nonselective activator or artifact in parental CHO-K1 calcium assay | ATP EC20, Fluo-8 calcium fluorescence; 0% at ATP EC20, 100% at ATP max | activation, % at 3 µM | 0.02% of 360,000 active;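 active = activation above the run cutoff, the mean activation of all test compounds plus 3 SD, cut at about 40% in these data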;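 also: peak over basal fluorescence ratio in a 140 s read after ATP addition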
M1 PAM = positive allosteric modulators of human M1 muscarinic receptor; P11229; CHO-K1 hM1, Fluo-8 calcium fluorescence, ACh EC20; 0% = ACh EC20, 100% = maximal ACh; activation, % at 3 µM; 0.088% of 360,000 active; in the data active = activation above about 19%, passing the limit was not always enough
CHO-K1 Ca ag = counter-screen for M1 agonists: effect in parental CHO-K1 cells; Fluo-8 calcium fluorescence; scaled to maximal ATP response, vehicle zero; 0.48% of 360,000 active; activation, % at 3 µM; in the data active = activation above about 15%;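 also: untransfected CHO-K1 host cells lacking M1 receptor as counterscreen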
Numbers without * were called inactive. Hits are enriched below; roughly 2.3% of the tested compounds scored in any of these assays.

SMILES	M1 ag	CHRM1 antagonist	CHO-K1 Ca antag	CHO-K1 Ca PAM	M1 PAM	CHO-K1 Ca ag
Cc1ccc(-c2csc(=Nc3cccnc3)n2CCCN2CCCC2=O)cc1C	-8	10	3	-2	-6	1
COc1ccccc1C1CCN(Cc2ccc(C)cc2)CC1	-5	-9	-4	18	3	18*
CC[n+]1c(-c2ccc(C)cc2)csc1Nc1c(C)n(C)n(-c2ccccc2)c1=O	-8	35*	-1	10	-26	2
Cc1ccc(OCCCCN2CCCCC2)c(C)c1	-10	-16	-14	23	5	0
CC(C)C[C@H](NC(=O)c1nc[nH]c1C(=O)NCCCCCNC(=O)OC(C)(C)C)C(=O)OC(C)(C)C	-10	61*	-5	-21	-35	-1
Cc1ccc(S(=O)(=O)N(C)C[C@@H]2OCCCC[C@@H](C)Oc3ccc(NS(=O)(=O)c4c(C)noc4C)cc3C(=O)N([C@H](C)CO)C[C@@H]2C)cc1	-9	-6	-8	6	-5	1
CC(C)C1CC(CCN)(c2ccccc2)CCO1 (stereo unspecified)	-5	74*	-7	17	-12	0
CC1CN(Cc2nc3c(c(=O)n(C)c(=O)n3C)n2CCN2CCOCC2)CC(C)O1 (stereo unspecified)	-4	14	-4	-2	-2	0
CN1c2ccccc2Oc2nnc(Cl)cc21	-8	7	27*	-16	-5	-1
CC(C)C(NC(=O)c1ccc(C(C)(C)C)cc1)C(=O)NCc1ccccn1 (stereo unspecified)	-8	55*	-8	-15	-30	0
CC(C)OCCCn1c(SCC(=O)N2CCCC2=O)nc2ccccc2c1=O	-2	9	8	-16	-1	15*
O=[N+]([O-])c1ccc(C=CC=Cc2ccccc2)cc1	-1	-6	-6	10	8	1
O=C(Nc1cccc(S(=O)(=O)Nc2ccc(Cl)cc2)c1)c1ccc(Cl)nc1	1	29*	28*	-2	-15	14
Cc1ccc(S(=O)(=O)N(CC(O)CN2C(=O)NC(C)(C)C2=O)c2ccccc2)cc1 (stereo unspecified)	-1	3	1	5	5	0
O=S(=O)(NCCCc1ccccc1)c1ccccc1	-6	-5	-6	7	4	1
Cc1ccc(C)c(S(=O)(=O)N2CCN(Cc3cc4c(cc3O)OCO4)CC2)c1	-3	-12	-19	6	8	1
Cc1cc([N+](=O)[O-])nn1Cc1ccc(C(=O)N/N=C/c2ccc(O)cc2O)cc1	-2	-7	-8	22	3	1
CC1CN(C)C(C)CC1OC(=O)C(c1ccccc1)c1ccccc1 (stereo unspecified)	-8	97*	-12	18	-27	1
Cc1cc(C(=O)Nc2ccc(Nc3ccccc3)cc2)ccc1[N+](=O)[O-]	-2	-5	-7	3	-2	3
CN(CCOc1ccc(Cl)cc1)C(=O)c1cc(-c2ccco2)nc2ccccc12	-1	38*	24*	-3	-11	9
CCCN(C(=O)CSCc1ccc(C)cc1)c1c(N)n(Cc2ccccc2)c(=O)[nH]c1=O	-1	-5	-1	-10	4	-1
CCCC(=O)c1c(NCCO)cc(C)oc1=O	-2	-8	4	11	17	0
CCN(CC)c1ccc2cc(C(=O)c3cccs3)c(=O)oc2c1	131*	60*	40*	-1	-36	74*
O=S(=O)(Nc1nc(-c2sccc2Cl)cs1)c1cc(Cl)ccc1Cl	-1	2	26*	-6	-2	-1
O=C(CN1C(=O)CC(c2ccco2)Sc2ccccc21)Nc1ccc2c(c1)OCCO2 (stereo unspecified)	-8	38*	0	-8	-22	5
SMILES	M1 ag	CHRM1 antagonist	CHO-K1 Ca antag	CHO-K1 Ca PAM	M1 PAM	CHO-K1 Ca ag
COc1cc(-c2nc3ccccn3c2NCC2CCCO2)ccc1O (stereo unspecified)	2	24*	-2	14	-13	5
COc1cc(Cl)ccc1OC1(C)CCN(Cc2cccc(OC)c2OC)C1 (stereo unspecified)	-8	-6	5	-11	-8	1
NC(=O)C[N+]1(CC#CC(O)(c2ccccc2)c2ccccc2)CCCC1	-13	92*	-8	5	-33	0
C=CCc1ccccc1OCC(O)CN1CCN(C(=O)OCC)CC1 (stereo unspecified)	43*	28	-10	22	-21	3
O=C(OCn1nnc2ccccc2c1=O)c1ccc(S(=O)(=O)N2CCOCC2)cc1	-4	-4	-8	17	5	2
CC(NC(=O)Nc1ccc([N+](=O)[O-])cc1)C(c1cccs1)N1CCCC1 (stereo unspecified)	16	7	12	2	-4	25*
CN(C)c1ccc(S(=O)(=O)NCC(=O)NCCC2=CCCCC2)cc1[N+](=O)[O-]	-5	14	-6	12	-5	1
CCOC(=O)C1=CCN(S(=O)(=O)c2ccc(C)cc2)C1c1cccc(Cl)c1 (stereo unspecified)	7	0	29*	-4	6	-1
Cc1ccc(/C=N/NC(=O)c2nnn(-c3nonc3N)c2-c2cccs2)cc1	69*	6	1	30	13	33*
Cc1ccc(-n2c(Cc3cccs3)nnc2SCC(=O)Nc2ccc(S(N)(=O)=O)cc2)cc1	-1	7	25*	-8	12	0
CCCCn1nnnc1C(c1ccc(OC)cc1)N1CCN(C/C=C/c2ccccc2)CC1 (stereo unspecified)	-7	55*	-25	11	-26	2
CCOC(=O)NC(=O)/C(C#N)=C/c1ccc(N(C)C)cc1	3	-4	3	2	8	9
COc1ccccc1C(=O)C1CCCN(Cc2cccc3nccnc23)C1 (stereo unspecified)	-4	45*	-10	-10	-19	5
COc1ccc(/C=N/NC(=O)C(=O)/C=C2\NC3(CCCC3)Cc3ccccc32)cc1	14	-1	5	2	25*	1
